Source: PubChem
Ba CapD inh: blocks the Bacillus anthracis CapD enzyme. purified CapD enzyme, fluorescence intensity read-out; hits give low values. z-score (no concentration beside the values). 0.23% of 140,000 active; in the data active = z-score mostly below about -2.9, no sharp cut-off; inactive = mostly above about -1.9
Each line names hits and unclear results; the compound was inactive in the other large screens. This is one part of a sample in which hits are shown more often than they occur.

O=C(NCCc1ccc(Oc2ccccc2)cc1)c1ccc(CSc2ccccn2)o1	none
CCN(CCN(C)C)C(=O)Cn1ncc2c1-c1ccccc1OC2	none
COc1ccc(Oc2nc(-c3ccccc3)cc(C(F)(F)F)c2C#N)cc1	none
O=C(O)CC(C(=O)O)N1C(=O)/C(=C/c2ccc(Cl)cc2)SC1=S (centres undefined)	none
CC[n+]1c(/C=C/N(C)c2ccccc2)sc2ccc(OC)cc21	none
Cc1ccc(C)n1-c1ccccc1C1C=NNC1=O (centres undefined)	Ba CapD inh -4.1
Cc1ccc(C2CC(=O)C3=C(C2)Nc2ccccc2NC3c2cccnc2)cc1 (centres undefined)	Ba CapD inh -4
NC(=O)c1cc(Cl)ccc1I	none
CC(C)(C)c1ccc(OCc2ncc(S(=O)(=O)c3ccccc3)c(N)n2)cc1	none
Cc1ccc(-c2csc(-c3ccc(Cl)cc3)n2)c(C)c1	none
CC(c1ccncc1)N(CCN(C)C)C(=O)Nc1ccc(Cl)c(Cl)c1 (centres undefined)	none
CCOC(=O)C(CCC(=O)O)(CCC(=O)O)C(=O)OCC	none
O=C(OCCc1ccc(Cl)cc1Cl)N1CCN(c2ccc(C(F)(F)F)cn2)CC1	none
O=C(O)CC(C(=O)O)N1C(=O)/C(=C/c2ccc(-c3ccc(Br)cc3)o2)SC1=S (centres undefined)	Ba CapD inh -4.5
CCOC(=O)C1=C(N)n2c(s/c(=C/c3ccccc3)c2=O)=C(C(=O)OCC)C1c1ccccc1 (centres undefined)	none
O=C(CCSc1ccccc1)NCc1cccnc1	none
COc1cc(C2Nc3cc(C)ccc3NC3=C2C(=O)CC(c2ccccc2)C3)cc(OC)c1OC (centres undefined)	none
COc1ccc(SCCC(=O)NCc2ccncc2)cc1	Ba CapD inh -2.1
CN1CCN(C(=O)CCN2C(=O)/C(=C/c3cccs3)SC2=S)CC1	none
Fc1cccc2c1CNC(=S)N2	none
CCOC(=O)c1ccc(OCC#Cc2ccc(C(F)(F)F)cn2)cc1	none
COc1ccc(/C=C2\SC(=S)N(C(CC(=O)O)C(=O)O)C2=O)cc1 (centres undefined)	none
CC(C)(C)c1ccc(NC(=O)OCCc2ccccc2Cl)cc1	none
Cc1nc(C(F)(F)F)ccc1C(=O)NC1CCCCNC1=O (centres undefined)	none
c1ccc(N2CCN(c3c4c(nc5nncn35)CCC4)CC2)cc1	none
O=C(CCSc1ccc(Cl)cc1)NCc1ccncc1	none
Cc1ccc(C(=O)c2oc3ccccc3c2NC(=O)C(C)C)cc1	none
CN(C)c1ccc(/C=C(\C#N)C(N)=C(C#N)C#N)cc1	none
CCOC(=O)c1ccc(-n2c(=S)sc3c(=O)n(CC4CCCO4)c(SCC(=O)N(CC)CC)nc32)cc1 (centres undefined)	none
O/N=C/c1c[nH]c2ccccc12	none
c1ccc(-n2cnnc2)cc1	none
CSc1sc2ccccc2[n+]1C	none
CO/N=C(\Cn1ncc(N2CCOCC2)c(Cl)c1=O)c1ccc(Cl)cc1	none
COc1ccc(OCC(O)CN2CCN(C)CC2)cc1 (centres undefined)	none
CCN(CC)c1c2c(nc3nncn13)CCC2	none
CCOC(=O)C1=C(N)n2c(s/c(=C\c3ccco3)c2=O)=C(C#N)C1c1ccco1 (centres undefined)	none
CC[n+]1c(/C=C/Nc2ccccc2)sc2ccccc21	Ba CapD inh -4.9
S=c1c2c(nc3nc[nH]n13)CCC2	Ba CapD inh -5.7
O=[N+]([O-])c1cc(C(F)(F)F)cc([N+](=O)[O-])c1NCCC1CC1(Cl)Cl (centres undefined)	none
CC[n+]1c(/C=C2/C=C(C)CC(C)C2)sc2ccccc21 (centres undefined)	none
N#CC(C#N)=C(N)/C(C#N)=C/c1c[nH]c2ccccc12	Ba CapD inh -3
O=C(NN=Cc1ccccc1[N+](=O)[O-])c1ccc2ccccc2c1	none
Cc1cc(=O)oc2cc(OC(=O)C3CCCN3C(=O)OC(C)(C)C)c(Cl)cc12 (centres undefined)	none
O=C(Nc1cccc2c1C(=O)c1ccccc1C2=O)c1ccc(C(=O)Nc2cccc3c2C(=O)c2ccccc2C3=O)cc1	none
Cc1cc(/C=N/NC(=O)c2ccccc2OC(F)(F)F)c(C)n1-c1cccc(C(F)(F)F)c1	none
C[n+]1c(/C=C/Nc2ccccc2)sc2ccccc21	Ba CapD inh -4.4
Cc1ccc(N2C(=O)C3N=NN(CC(=O)NCc4ccccc4Cl)C3C2=O)cc1C (centres undefined)	none
O=C(C1CCN(c2ncc(-c3ccc(Cl)cc3)cn2)CC1)N1CCc2ccccc2C1	none
C=C1SC(Nc2ccccc2Cl)=NC12CCCCC2	none
CSc1nsc2nc(=O)c(/C=C3\C=CC(=O)C(O)=C3)c(N)n12	Ba CapD inh -4.5
FC(F)(F)c1cnc(-n2nc(Br)nc2Br)c(Cl)c1	none
O=C1CC(c2ccccc2)CC2=C1C(c1ccccc1)Nc1ccccc1N2 (centres undefined)	none
CC1=NNC(=O)C1Cc1ccccc1 (centres undefined)	none
C[n+]1c(COc2ccccc2O)sc2ccccc21	none
CC1CCCCN1C(=O)Cn1ncc2c1-c1ccccc1OC2 (centres undefined)	Ba CapD inh -4
CC(C)NC(=O)Cn1ncc2c1-c1ccccc1OC2	none
CCOC(=O)C1=C(N)n2c(s/c(=C/c3ccco3)c2=O)=C(C(=O)OCC)C1c1ccco1 (centres undefined)	Ba CapD inh -4.2
